Test results: PubChem BioAssay (NCI)
Compounds without any hit were thinned out: in the full panel of roughly 79,000, 15% have a hit. Active and inactive are the calls of the source. Cut-off read from the data, not from the text of the source: active = growth inhibition above about 70%; inactive = the rest.

Experiment: NCI Yeast Anticancer Drug Screen. Data for the rad50 strain (AID 155);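 note: 0% = growth of vehicle-only cultures of the same strain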
Conditions: S. cerevisiae rad50 strain growth inhibition; at 50.0 µM; stronger effect = higher value
Summary of the method: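 Vehicle-treated cultures provide the reference for the growth inhibition reported for compound-exposed, repair-deficient yeast.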

For Nc1nc(Cc2ccccc2)nc2[nH]ncc12, which growth inhibition is on record?
Its growth inhibition is 3.85% (inactive).

Which growth inhibition does the source give for O=S(=O)(O)C(Nc1ccc(Cl)cc1)c1ccccc1 (stereo not drawn) here?
The growth inhibition was 0.15% (inactive).

With CC(=O)OC1C=CCC2C(=O)C3=C(C(=O)c4ccccc4C3=O)C(=O)C12 (stereo not drawn) as the compound, how does the growth inhibition read?
Its growth inhibition is 72.6% (active).

With O=C(Cl)CN1C(=O)c2ccccc2C1=O as the compound, how does the growth inhibition read?
The growth inhibition was -12.1% (inactive).

For Cc1cc(=O)[nH]c(NN)n1, which growth inhibition is on record?
Its growth inhibition is 1% (inactive).

For O=C1CCCC/C1=C\c1ccc([N+](=O)[O-])cc1, which growth inhibition is on record?
Its growth inhibition is 28.4% (inactive).

Which growth inhibition does the source give for CCN(CC)c1cccc(C(=O)OCCNCC(C)C)c1 here?
Its growth inhibition is -9.7% (inactive).

With COC(=O)CCC(C)C1CCC2C3CCC4CC5CCC4(C)C3(O5)C(Br)C(Br)C12C (stereo not drawn) as the compound, how does the growth inhibition read?
Its growth inhibition is -11.8% (inactive).

For Fc1cccc(C2SCc3nc4cc5ccccc5cc4n32)c1 (stereo not drawn), which growth inhibition is on record?
The growth inhibition was -21.8% (inactive).

For O=c1[nH][nH]c(=O)c2c1ncn2Cc1ccccc1, which growth inhibition is on record?
Its growth inhibition is 34.9% (inactive).

For CC(=O)OCC1OC(n2nc(C#N)c(C#N)n2)C(OC(C)=O)C1OC(C)=O (stereo not drawn), which growth inhibition is on record?
The growth inhibition was 37.9% (inactive).

For c1ccc2c[n+]3cc4ccccc4cc3cc2c1, which growth inhibition is on record?
The growth inhibition was 30.9% (inactive).

With O=[N+]([O-])c1ccc(C=Nc2ccc3c(c2)Cc2ccccc2-3)cc1 as the compound, how does the growth inhibition read?
Its growth inhibition is -7.7% (inactive).

Which growth inhibition does the source give for CCOC(=O)c1ncn2c1[nH]c(=O)c1ccccc12 here?
The growth inhibition was -6.95% (inactive).

With CCCc1ccc(N=Nc2ccc(C(=O)O)cc2)cc1 as the compound, how does the growth inhibition read?
The growth inhibition was -1.25% (inactive).

For COC(=O)NN=C1C(C)(C)C(=NNC(=O)OC)C1(C)C, which growth inhibition is on record?
The growth inhibition was 2.25% (inactive).

For CCCCCCCCCC/C=C/c1c(C)[nH]c2ccccc2c1=O, which growth inhibition is on record?
The growth inhibition was -11.9% (inactive).

For CC1(O)CC2C=CC1CC2 (stereo not drawn), which growth inhibition is on record?
Its growth inhibition is 9.65% (inactive).
